Measurements taken from PubChem BioAssay (NCI).
About 83,000 compounds went through this panel and 20% of them were active in at least one assay; those are over-represented in the sample as a whole.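 Cells were grown in 96-well plates and exposed to the test compound at a single concentration for 48 hours; results are reported as percent growth, with values below 10 considered active.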 Unmarked numbers belong to inactive results. Activity calls are given as the source filed them.

The compounds below were run on HL-60(TB) leukemia (assay: NCI-60 one-dose screen, 48 h (100 = growth as untreated, 0 = no growth, -100 = all killed)). Settings: 10 µM unless noted.

Structure (SMILES) | growth
COc1cc(-c2nc3ccccc3[nH]2)ccc1OCC(=O)N=Nc1c(O)[nH]c2ccc(Cl)cc12 | -30.8% (active)
O=S(=O)(NCCNc1nccc(-c2c(-c3cccc(O)c3)nc3sccn23)n1)c1ccc(F)cc1 | 86.5%
Cc1cnc(C=O)c2cccc([N+](=O)[O-])c12 | 66.1%
COC(=O)OC1C(O[C@H]2C[C@H]3[C@@H]4CC=C5C[C@@H](O)CC[C@]5(C)[C@H]4CC[C@]3(C)[C@H]2[C@H](C)C(=O)CCC(C)C)OCC(O)C1OC1OCC(O)C(O)C1OC(=O)c1ccc(OC)cc1 (stereo partly drawn) | -22.3% (active)
CN1C(=O)N(C)C2NC(N/N=C/c3ccccc3)=NC21 (stereo not drawn) | 99.6%
Cc1c(CC(=O)OCCO)cc(-c2ccc(Cl)cc2)n1-c1ccccc1 | 95.7%
CC(C)CN1CC(C(=O)Nc2ccc3c(c2)-c2ccccc2C3)CC1=O (stereo not drawn) | 91.7% [50 µM]
COc1cc2c(cc1-c1c(C)noc1C)ncc1nc(C3CCC(F)(F)CC3)n([C@@H](C)COC(F)F)c12 | 18%
CCCn1nc(-c2ccccc2)c2c(-c3ccccc3)onc2c1=O | 69.6%
Cc1ccc(O)c(NC(=O)c2ccc(CNc3ccnc(C(F)(F)F)c3)cc2)c1 | 9.24% (active)
COc1ccc2c(c1)C(=O)/C(=C/c1ccc(OCC(=O)Nc3nccs3)cc1)O2 | -84.2% (active)
NC(=NC1C2CC3CC(C2)CC1C3)Nc1ccc(I)cc1 (stereo not drawn) | 101%
COc1cccc2c1C(=O)c1c(O)c3c(c(O)c1C2=O)C[C@@](O)(C(=O)CO)C[C@@H]3OC1C[C@H](N)[C@H](O)[C@H](C)O1 (stereo partly drawn) | -26.7% (active)
